Results as given in the supplement of paper PMC8975748.
Counter-ions that a name gives are not always drawn. ± gives the standard deviation of the averaged measurements.

Assays:
[1] = system: Saccharomyces cerevisiae BY4741 SeMeCo community; experiment: mean cell size (pixel area) (pixels); higher = larger cells; details: 10 µM; 24 h; SM minimal medium
Outline: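 In this assay, mean cell pixel area per well was obtained from automated confocal images of paraformaldehyde-fixed yeast analysed in Harmony. The cells were a Saccharomyces cerevisiae BY4741 community with four plasmids, each complementing one auxotrophy and carrying a fluorescent marker, grown for 24 h in SM medium with drug at a final 10 µM in 384-well plates. Values are averaged across 3 replicates. Same SeMeCo high-content imaging drug screen: Selleck FDA-approved drugs at 10 µM, 24 h in SM medium, 384-well plates, 3 replicates.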

[2] = system: Saccharomyces cerevisiae BY4741 SeMeCo community; experiment: z-score of prototroph abundance vs DMSO median; higher = larger share of this subpopulation than in DMSO controls; details: 10 µM; 24 h; SM minimal medium; subpopulation (auxotrophy): Prototroph
Outline: (§1)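 Four plasmids, each restoring a single auxotrophy and encoding a distinct fluorescent protein, were carried by a Saccharomyces cerevisiae BY4741 community. After overnight growth to OD600 1.0 and dilution to 0.3, 70 µl per well was grown for 24 h in minimal SM medium on 384-well plates acoustically predosed with library drugs at 10 µM final. Following paraformaldehyde fixation, automated confocal microscopy was used, with single-auxotroph fluorescent strains defining thresholds and autofluorescence correction. Subpopulation abundance was then scored as a z-score against the vehicle-well median.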

[3] = system: Saccharomyces cerevisiae BY4741 SeMeCo community; experiment: z-score of subpopulation abundance vs DMSO median, subpopulation auxotrophic for M; higher = larger share of this subpopulation than in DMSO controls; details: 10 µM; 24 h; SM minimal medium; subpopulation (auxotrophy): M
Outline: as §1

[4] = system: Saccharomyces cerevisiae BY4741 SeMeCo community; experiment: z-score of subpopulation abundance vs DMSO median, subpopulation auxotrophic for L; higher = larger share of this subpopulation than in DMSO controls; details: 10 µM; 24 h; SM minimal medium; subpopulation (auxotrophy): L
Outline: as §1

[5] = system: Saccharomyces cerevisiae BY4741 SeMeCo community; experiment: z-score of subpopulation abundance vs DMSO median, subpopulation auxotrophic for U; higher = larger share of this subpopulation than in DMSO controls; details: 10 µM; 24 h; SM minimal medium; subpopulation (auxotrophy): U
Outline: as §1

[6] = system: Saccharomyces cerevisiae BY4741 SeMeCo community; experiment: z-score of subpopulation abundance vs DMSO median, subpopulation auxotrophic for H; higher = larger share of this subpopulation than in DMSO controls; details: 10 µM; 24 h; SM minimal medium; subpopulation (auxotrophy): H
Outline: as §1

[7] = system: Saccharomyces cerevisiae BY4741 SeMeCo community; experiment: z-score of subpopulation abundance vs DMSO median, subpopulation auxotrophic for LU; higher = larger share of this subpopulation than in DMSO controls; details: 10 µM; 24 h; SM minimal medium; subpopulation (auxotrophy): LU
Outline: as §1

[8] = system: Saccharomyces cerevisiae BY4741 SeMeCo community; experiment: z-score of subpopulation abundance vs DMSO median, subpopulation auxotrophic for LM; higher = larger share of this subpopulation than in DMSO controls; details: 10 µM; 24 h; SM minimal medium; subpopulation (auxotrophy): LM
Outline: as §1

[9] = system: Saccharomyces cerevisiae BY4741 SeMeCo community; experiment: z-score of subpopulation abundance vs DMSO median, subpopulation auxotrophic for HM; higher = larger share of this subpopulation than in DMSO controls; details: 10 µM; 24 h; SM minimal medium; subpopulation (auxotrophy): HM
Outline: as §1

[10] = system: Saccharomyces cerevisiae BY4741 SeMeCo community; experiment: z-score of subpopulation abundance vs DMSO median, subpopulation auxotrophic for HU; higher = larger share of this subpopulation than in DMSO controls; details: 10 µM; 24 h; SM minimal medium; subpopulation (auxotrophy): HU
Outline: as §1

[11] = system: Saccharomyces cerevisiae BY4741 SeMeCo community; experiment: z-score of subpopulation abundance vs DMSO median, subpopulation auxotrophic for HL; higher = larger share of this subpopulation than in DMSO controls; details: 10 µM; 24 h; SM minimal medium; subpopulation (auxotrophy): HL
Outline: as §1

[12] = system: Saccharomyces cerevisiae BY4741 SeMeCo community; experiment: z-score of subpopulation abundance vs DMSO median, subpopulation auxotrophic for HLM; higher = larger share of this subpopulation than in DMSO controls; details: 10 µM; 24 h; SM minimal medium; subpopulation (auxotrophy): HLM
Outline: as §1

[13] = system: Saccharomyces cerevisiae BY4741 SeMeCo community; experiment: z-score of subpopulation abundance vs DMSO median, subpopulation auxotrophic for HLUM; higher = larger share of this subpopulation than in DMSO controls; details: 10 µM; 24 h; SM minimal medium; subpopulation (auxotrophy): HLUM
Outline: as §1

[14] = system: Saccharomyces cerevisiae BY4741 SeMeCo community; experiment: z-score of subpopulation abundance vs DMSO median, subpopulation auxotrophic for UM; higher = larger share of this subpopulation than in DMSO controls; details: 10 µM; 24 h; SM minimal medium; subpopulation (auxotrophy): UM
Outline: as §1

[15] = system: Saccharomyces cerevisiae BY4741 SeMeCo community; experiment: z-score of subpopulation abundance vs DMSO median, subpopulation auxotrophic for HUM; higher = larger share of this subpopulation than in DMSO controls; details: 10 µM; 24 h; SM minimal medium; subpopulation (auxotrophy): HUM
Outline: as §1

[16] = system: Saccharomyces cerevisiae BY4741 SeMeCo community; experiment: z-score of subpopulation abundance vs DMSO median, subpopulation auxotrophic for LUM; higher = larger share of this subpopulation than in DMSO controls; details: 10 µM; 24 h; SM minimal medium; subpopulation (auxotrophy): LUM
Outline: as §1

Structure (SMILES) | mean cell size [1] | z-score of prototroph abundance [2] | z-score of subpopulation abundance [3] | z-score of subpopulation abundance [4] | z-score of subpopulation abundance [5] | z-score of subpopulation abundance [6] | z-score of subpopulation abundance [7] | z-score of subpopulation abundance [8] | z-score of subpopulation abundance [9] | z-score of subpopulation abundance [10] | z-score of subpopulation abundance [11] | z-score of subpopulation abundance [12] | z-score of subpopulation abundance [13] | z-score of subpopulation abundance [14] | z-score of subpopulation abundance [15] | z-score of subpopulation abundance [16]
CCCN1CCCC[C@H]1C(=O)Nc1c(C)cccc1C [Ropivacaine] | 12.24 ± 0.031 | 0.72 | 0.5 | -0.8 | -0.73 | -0.64 | -1.21 | 0.11 | -0.51 | -0.86 | -0.66 | -0.22 | -0.55 |  |  | 
CN1C(C(=O)Nc2ccccn2)=C(O)c2ccccc2S1(=O)=O [Piroxicam] | 12.79 ± 0.11 | 1.29 | -0.1 | -0.78 | -0.17 | -0.62 | -0.71 | -1.45 | -0.94 | -0.6 | -0.37 | -0.68 |  | -0.3 | -0.89 | -1.33
CCCNC(C)C(=O)Nc1ccccc1C (stereo unspecified) [Prilocaine hydrochloride] |  | -0.24 | -0.36 | 0.41 | 0.86 | -0.67 | 1.11 | 0.83 | -0.46 | 0.08 | 0.03 | -0.05 | 0.58 | 0.54 |  | 0.73
CN[C@@H]1[C@@H](O[C@H]2O[C@H](CO)[C@@H](N)[C@H](O)[C@H]2O)OC2C[C@@H](N)[C@@H](O[C@H]3[C@H](O)[C@@H](O)[C@H](N)C[C@@H]3N)OC2[C@@H]1O (stereo partly specified) [Apramycin Sulfate] |  | -0.43 | -0.24 | -0.01 | 0.87 | -0.41 | 0.41 | 0.1 | 0.03 | -0.09 | 0.24 | 0.1 | 1.47 | 0.56 | 0.37 | 0.97
O=C1C(N(CO)C(=O)NCO)N(CO)C(=O)N1CO (stereo unspecified) [Diazolidinyl urea] |  | 1.06 | -1.49 | 0.77 | -0.26 | -0.72 | 0.3 | -0.49 | -1.17 | -0.75 | -0.07 |  | 0.51 | -0.82 | -0.76 | -0.16
